Measured values as given in PubChem BioAssay (Tox21).
Results filed as inconclusive are left out. The source made the active and inactive calls. Calls come from the whole dose curve.

Experiments:
[1] = molecular target: Acetylcholinesterase (Homo sapiens) (UniProt P22303); experiment: Acetylcholinesterase (AChE) small molecule antagonists: colormetric cell-based qHTS assay (AID 1347395); note: nearly all actives have a fitted effect of over 30% in size
Method in brief: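 SH-SY5Y cells attached overnight, exposed to compound 30 min at 37 C, then given DTNB/acetylthiocholine; after 90 min at 37 C, colorimetric thiocholine read gives cellular AChE activity.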

[2] = molecular target: Acetylcholinesterase (Homo sapiens) (UniProt P22303); experiment: Acetylcholinesterase (AChE) small molecule antagonists: enzyme-based qHTS assay (AID 1347397); conditions: Potency: AChE enzyme activity inhibition; outcome: AChE enzyme activity inhibition; note: nearly all actives have a fitted effect of over 55% in size
Method in brief: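 First, recombinant human AChE (50 mU/mL as dispensed) received test compound or DMSO. Second, plates stood 30 min at room temperature. Third, DTNB and acetylthiocholine were added, followed by 10 min at room temperature and colorimetric detection.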

[3] = molecular target: Acetylcholinesterase (Homo sapiens) (UniProt P22303); experiment: Acetylcholinesterase (AChE) small molecule antagonists: enzyme-based qHTS assay with human liver microsomes (AID 1347399); conditions: Potency: qHTS inhibition; outcome: qHTS inhibition; note: nearly all actives have a fitted effect of over 60% in size
Method in brief: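 Recombinant human AChE (50 mU/mL in the enzyme mix) and human liver microsomes (0.25 mg/mL final) were preincubated with compound and NADPH (0.25 mg/mL final) for 30 min at 37 C. Acetylthiocholine/DTNB was then added; thiocholine was read colorimetrically after 10 min at room temperature.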
% is set by controls: 0 for no effect and ±100 for the full control effect.

Chain of Acetylcholinesterase (Homo sapiens) (P22303 whole entry, looked up): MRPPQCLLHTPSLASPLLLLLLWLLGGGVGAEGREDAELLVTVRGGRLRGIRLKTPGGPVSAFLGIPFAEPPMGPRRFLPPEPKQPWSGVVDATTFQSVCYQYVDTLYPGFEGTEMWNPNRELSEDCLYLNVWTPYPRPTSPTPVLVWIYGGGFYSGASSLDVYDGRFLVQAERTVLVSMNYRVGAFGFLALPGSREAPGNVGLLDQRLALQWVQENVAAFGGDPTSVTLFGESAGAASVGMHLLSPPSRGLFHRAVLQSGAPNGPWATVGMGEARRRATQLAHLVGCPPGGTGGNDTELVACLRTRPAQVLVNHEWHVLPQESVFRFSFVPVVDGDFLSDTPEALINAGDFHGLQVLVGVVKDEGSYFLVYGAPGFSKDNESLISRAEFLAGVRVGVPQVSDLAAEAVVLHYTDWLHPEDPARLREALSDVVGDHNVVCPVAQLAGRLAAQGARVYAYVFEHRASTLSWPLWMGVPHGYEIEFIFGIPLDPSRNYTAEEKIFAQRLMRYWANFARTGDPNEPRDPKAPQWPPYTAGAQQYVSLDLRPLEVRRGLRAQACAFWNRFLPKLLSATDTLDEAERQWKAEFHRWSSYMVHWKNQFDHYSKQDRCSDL

O=C1Cc2cc(CCN3CCN(c4nsc5ccccc45)CC3)c(Cl)cc2N1
inactive: Potency [1] | Potency [2] | Potency [3]

OCc1cc(C(O)CNCCCCCCOCCCCc2ccccc2)ccc1O (stereo not given)
inactive: Potency [1] | Potency [2] | Potency [3]

NC(=O)n1c(O)c(C(=O)c2cccs2)c2cc(Cl)ccc21
inactive: Potency [1] | Potency [2] | Potency [3]

CN(C)CCOC(c1ccc(Cl)cc1)c1ccccn1 (stereo not given)
inactive: Potency [1] | Potency [2] | Potency [3]

Cc1ccc(O)c(O)c1
inactive: Potency [1] | Potency [2] | Potency [3]

COC(=O)CSc1cc(N=c2sc(=O)n3n2CCCC3)c(F)cc1Cl
inactive: Potency [1] | Potency [2] | Potency [3]

COc1cc(NC(C)CCCN)c2ncccc2c1 (stereo not given)
inactive: Potency [1] | Potency [2] | Potency [3]

CN1CCN(CCC(=O)N2c3ccccc3Sc3ccc(C(F)(F)F)cc32)CC1
inactive: Potency [1] | Potency [2] | Potency [3]

COc1c(N2C[C@@H]3CCCN[C@@H]3C2)c(F)cc2c(=O)c(C(=O)O)cn(C3CC3)c12
inactive: Potency [1] | Potency [2] | Potency [3]

Nc1cc(C(Cl)=C(Cl)Cl)c(S(N)(=O)=O)cc1S(N)(=O)=O
inactive: Potency [1] | Potency [2] | Potency [3]

CCCCCCCC/C=C/C(=O)O
inactive: Potency [1] | Potency [2] | Potency [3]

CCOC(=O)Nc1ccc(NCc2ccc(F)cc2)nc1N
inactive: Potency [1] | Potency [2] | Potency [3]

CCCCCCCCCCCCCCCCCCCl
inactive: activity, negative = inhibition [1] -3.15% [at 10.5 µM] | activity change, negative = inhibition [2] -0.128% [at 10.5 µM] | activity change, negative = inhibition [3] 0.243% [at 10.5 µM]

CC(C)COC(=O)c1ccc(O)cc1
inactive: Potency [1] | Potency [2] | Potency [3]

CN(C/C=C/c1ccccc1)Cc1cccc2ccccc12
inactive: outcome [1] | outcome [2] | outcome [3]
